GPR151 ag = activators of human GPR151; Q8TDV0; PathHunter beta-arrestin GPR151 cells, luminescence; activation, % at 11.2 µM; 650,000 tested, 1% active; AID 1508602; in the data active = activation above about 4.9%;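 also: 0% = median of compound wells and 100% = cells with positive control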
Target sequence (Q8TDV0 whole entry, looked up): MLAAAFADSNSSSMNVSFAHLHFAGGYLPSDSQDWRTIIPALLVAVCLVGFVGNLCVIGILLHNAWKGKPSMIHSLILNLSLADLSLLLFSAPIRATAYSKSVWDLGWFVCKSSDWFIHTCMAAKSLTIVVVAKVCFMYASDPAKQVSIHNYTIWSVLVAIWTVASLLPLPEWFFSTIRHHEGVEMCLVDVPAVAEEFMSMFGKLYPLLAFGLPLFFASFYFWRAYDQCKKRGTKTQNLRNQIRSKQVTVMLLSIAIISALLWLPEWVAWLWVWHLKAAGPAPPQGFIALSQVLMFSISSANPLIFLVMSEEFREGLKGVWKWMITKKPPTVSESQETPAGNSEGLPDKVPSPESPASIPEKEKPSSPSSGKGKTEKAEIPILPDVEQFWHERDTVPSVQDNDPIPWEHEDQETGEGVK
MITF inh = inhibitors of human MITF; inhibition, % at 2.6 µM; AlphaScreen MITF homodimerization, bead proximity signal; O75030; 650,000 tested, 0.91% active; AID 1259374; in the data active = inhibition above about 50%;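 also: 0% = vehicle wells with protein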
FBW7 act = human FBW7 E3 ligase activation, primary screen; AlphaScreen FBW7–phospho-cyclin E peptide binding, activator screen; 650,000 tested, 0.13% active; normalized activity (activation), % at 26.1 µM; in the data active = normalized activity above about 1.9%;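 also: purified mutant Fbw7 with reduced substrate affinity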
TEAD-YAP block = TEAD-YAP interaction inhibition | HEK-TIYL cells, TEAD-Gal4/YAP UAS-luciferase luminescence | AID 1259422 | inhibition, % at 9.12 µM | 640,000 tested, 1.4% active; in the data active = inhibition above about 32%;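 also: 0% = median of test compound wells and 100% = reference inhibitor wells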
GPR151 confirm = human GPR151 activation, confirmation screen | shares compounds with GPR151 ag | GPR151 PathHunter beta-arrestin cells, luminescence, 90 min; % of EA-reagent control over plate median | activation, % at 11.2 µM | 6,700 tested, under 10 active;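 active = mean percent activation across replicates above the confirmation screen cutoff of 4.91%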
GPR119 ag = GPR119 activation, counter-screen for GPR151 activators; 6,700 tested, 0.3% active; GPR119 PathHunter beta-arrestin cells, luminescence, 90 min; 0 = compound-well median, 100 = enzyme-acceptor control; activation, % at 11.2 µM; shares compounds with GPR151 ag; AID 1508611;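 active = mean percent activation in the counterscreen above 29.09%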;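 also: counterscreen on off-target GPR119 to flag nonselective hits from the GPR151 activator screen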
* marks the source's active call; other numbers are inactive results; x = no result shown; ! = not confirmed by another sample. Sampled rows, rich in hits. Any-hit rate of the full collection: about 3.5%.

SMILES	GPR151 ag	MITF inh	FBW7 act	TEAD-YAP block	GPR151 confirm	GPR119 ag
CCCCNC(=O)c1ccccc1NC(=O)c1cccc(F)c1	1	-7	0	3	x	x
CC(NC(=O)/C=C/c1ccco1)c1ccccc1 (stereo not drawn)	5.1*	9	0	2	0	15
CS(=O)(=O)N1CCC(Oc2ccc(-c3ccc(C#N)cc3)cc2)CC1	12*	-6	0	7	-1	-6
CCOCCCNC(=O)c1ccc(Cl)c(S(=O)(=O)Nc2ccccc2C)c1	0	-4	0	10	x	x
O=C(COc1ccc(Cl)cc1)Nc1ccc(N2CCCCC2)c(Cl)c1	0	7	0	1	x	x
Cc1ccc(C(=O)N2CCCc3ccccc32)cc1C	-1	4	0	-12	x	x
CCc1ccccc1NC(=O)c1ccc(F)c(S(=O)(=O)N2CCCCC2C)c1 (stereo not drawn)	6.7*	7	0	-8	-1	-15
COc1cccc(CNC(=O)CN(C)c2nnc(N3CCCC3=O)s2)c1OC	5.3*	0	0	-2	-1	-5
CCOc1cc(/C=N/NC(=O)c2nnn(-c3nonc3N)c2CC)ccc1O	6.9*	11	0	14	0	-1
COc1ccc(C2=N/C(=C\c3ccc(Cl)cc3)C(=O)O2)cc1	0	2	0	-6	x	x
O=C(CNS(=O)(=O)c1ccc(Cl)cc1)OCc1ccc([N+](=O)[O-])cc1	1	-3	0	3	x	x
C/C(=N\NC(=O)c1ccco1)c1ccccc1O	-1	-1	0	-50	x	x
CCOc1ccc(/C=N/NC(=O)C(O)c2ccccc2)c(O)c1 (stereo not drawn)	5.8*	9	0	-6	1	6
Clc1cccc(CN2CCN(c3nc4nonc4nc3NC3CC3)CC2)c1	11*	-6	0	6	-1	-8
CC(=O)OCC1=C(C(=O)O)N2C(=O)[C@@H](NC(=O)Cc3cccs3)[C@H]2SC1	19*!	-9	0	-3	1	4
COc1ccc(CNc2c3c(nc4nncn24)CCC3)cc1	7.3*	-7	0	-3	-1	-14
Cc1nccn1-c1ccc(NC(=O)C2CCCN(C3CCSCC3)C2)cc1 (stereo not drawn)	6.8*	-23	0	13	1	-3
CC1=C(C(=O)Nc2ccccn2)C(c2ccsc2)C2=C(CC(C)(C)CC2=O)N1 (stereo not drawn)	2	2	0	7	x	x
C#CCOc1c(I)cc(/C=C2\SC(N)=NC2=O)cc1OC	2	6	0	-2	x	x
CN(C)C(=O)c1nc2ccc(Cl)cn2c1CNC1CCN(Cc2ccccc2)C1 (stereo not drawn)	0	-21	0	2	x	x
O=C(O)COc1ccc(N2C(=O)c3ccc(-c4nc5ccccc5c(=O)o4)cc3C2=O)cc1	7.2*	-2	0	0	0	-3
CC(=O)N1CCN(C(=O)CN2C(=O)C3CCCCC3C2=O)CC1 (stereo not drawn)	0	-2	0	-9	x	x
O=C(c1cccc2nccnc12)N1CCCC(c2ncncc2-c2ccncc2)C1 (stereo not drawn)	1	1	1	-4	x	x
CC(C)(C)C(=O)/C=C(\N)Cc1ccccc1	8.1*	-6	0	8	-1	-1
Cc1n[nH]c(C)c1CCC(=O)N/N=C/c1ccc(Br)cc1	0	10	0	5	x	x
SMILES	GPR151 ag	MITF inh	FBW7 act	TEAD-YAP block	GPR151 confirm	GPR119 ag
Cc1ccc(-c2nc(-c3ccccc3)c(-c3ccc(C(=O)c4ccccc4)cc3)[nH]2)cc1	9.6*	-6	0	-6	1	20
CCOC(=O)c1[nH]c(C)c(C(=O)OCc2nc3ccc(Cl)cc3n2CCO)c1C	6.3*	-2	0	56*	1	-2
Cc1ccc(NC(=O)CN(C)S(=O)(=O)c2ccc(Br)cc2)cc1Cl	9.5*	18	0	4	2	-3
CC(Sc1ccc(Cl)cc1)C(=O)N/N=C/c1ccccc1O (stereo not drawn)	3	-22	0	14	x	x
CC1CCN(C(=O)CSc2nc(=O)n(CCO)c3c2CCCC3)CC1	8.3*	8	0	-1	0	-1
O=[N+]([O-])c1ccc(N2CCN(S(=O)(=O)c3ccc4ccccc4c3)CC2)cc1NCCc1ccccc1	-1	10	0	6	x	x
CCOc1cc([N+](=O)[O-])cc(/C=N/NC(=O)COc2c(C)ccc(C)c2C)c1O	2	-3	0	0	x	x
CN1C(=O)N(C)C(c2ccccc2Cl)C2=C1CC(C)(C)CC2=O (stereo not drawn)	1	1	0	-1	x	x
CCN(CC)c1ccc2cc(C(N)=O)c(=Nc3cc(F)ccc3F)oc2c1	-1	-5	0	1	x	x
O=C(O)CN1C(=O)c2cccc3c(Cl)cc(Cl)c1c23	6.1*	-1	0	0	0	2
COCC(=O)NC1CCN(C(=S)Nc2ccccc2Cl)CC1	0	0	0	-19	x	x
COc1ccc(CCN2CCc3nc4nc(N)ccc4cc3C2)cc1	0	0	0	-3	x	x
Cc1ccccc1CSc1nn2c(=O)c(C)nnc2s1	6.8*	-6	-1	1	1	14
CCCC1=C(C(=O)OCC)C(c2ccc(F)c(F)c2)C(C#N)=C(N)O1 (stereo not drawn)	0	8	0	19	x	x
COCCNCCOc1ccc(C)cc1C	8.1*	35	0	-4	2	17
CC(C)(C)C1=NN(CC(=O)Nc2nccs2)C(=O)c2cc3ccccc3n2C1	6.1*	-16	0	-3	0	8
O=C(Nc1ccc(Cl)c(-c2nc3ccccc3o2)c1)c1ccccc1Br	5.9*	-7	0	-7	0	10
O=C1CCCN1CCn1cnc2c(Nc3ccc4c(c3)OCO4)nc(N3CCN(Cc4ccc5c(c4)OCO5)CC3)nc21	5.1*	8	0	8	0	-7
CCOc1ccc(/C=N/NC(=O)CC2(C)OCCO2)cc1OCC	1	3	0	5	x	x
Cc1cc(C(=O)N2CCC(Oc3ccc(C(=O)NCCc4ccccc4)cc3)CC2)no1	0	2	0	9	x	x
O=C(COc1ncnc2sc(-c3ccccc3)cc12)Nc1ccc2c(c1)OCCO2	0	1	0	6	x	x
CCNS(=O)(=O)c1ccc(NC(=O)c2ccc([N+](=O)[O-])cc2)cc1	5.1*	24	0	1	0	2
CC(C)n1c(Nc2ccc(N3CCOCC3)cc2)nc2c(Nc3ccc(N4CCOCC4)cc3)ncnc21	-1	13	0	11	x	x
Cc1cc(C)nc(/N=C(\N)Nc2cc(Cl)ccc2C)n1	-2	7	0	5	x	x
O=C(Oc1ccc(-c2noc(-c3ccc(OC(=O)c4cccc(F)c4F)cc3)n2)cc1)c1cccc(F)c1F	-1	11	1	-3	x	x
CC1(C)CC2(CCO1)OC(=O)CC2C(=O)NCc1ccccc1 (stereo not drawn)	5.6*	-10	0	-5	0	6

High-throughput results as filed in PubChem BioAssay.
